Experimental data as given in PubChem BioAssay (NCATS).
Inconclusive results are not listed. Activity calls are given as the source filed them. The call rests on the fitted dose curve.

Experiment: qHTS Assay for Lipid Storage Modulators (AID 1519); on activity change, negative = inhibition: on the % scale 0 is the no-effect control and ±100 the full control effect
Details: Drosophila S3 cells, BODIPY lipid droplet/cell ratio, laser cytometry, cells loaded with oleic acid; for activity change, negative = inhibition: at 57.5 µM (top of the series)
Text: NIH Molecular Libraries Probe Production Centers Network [MLPCN]
NIH Chemical Genomics Center [NCGC]
Assay Submitter (PI): Beller, Mathias; Max-Planck-Institut fur Biophysikalische Chemie
NCGC Assay Overview: Storing lipids as a reservoir for energy or the anabolism of elementary metabolites is a common feature of probably all cells and is conserved from bacteria to humans. The universal cellular lipid storage organelle is the so-called lipid storage droplet (LD). Although ubiquitous, LDs share a simple structure composed of a hydrophobic core that harbors the storage lipids, which is shielded by a droplet-specific phospholipid monolayer to which proteins are attached. The current model of LD biogenesis involves an incorporation of the lipid core into the membrane leaflets of the endoplasmic reticulum (ER) followed by a subsequent budding-like maturation of a LD, which ultimately pinches off. Once released, LD volume can increase by localized lipogenesis or fusion of existing droplets. Storage lipids are re-mobilized enzymatically by lipase activity. Lipase regulation in the adipocyte is heavily studied and involves multiple components including catecholamine signaling, the LD-associated proteins Perilipin and comparative gene identification-58 (CGI-58) and at least two lipases named hormone sensitive lipase (HSL) and adipocyte triglyceride lipase (ATGL). LD regulation outside of the adipocyte is poorly understood and only few components are known. However, there is an urgent need to learn more about ectopic fat depots as mislocalized storage of lipids, for example in the liver or muscle, is an eminent health problem associated with insulin resistance or the metabolic syndrome. We developed a laser-scanning cytometer assay to enable 1,536-well screening and combined the results of the small molecules screen with an RNAi database based on lipid storage.
NCGC Assay Protocol Summary:
We dispensed 4 uL of cells at 1.25 x 10^6 cells/mL into LoBase Aurora COC 1,536-well plates (black walled, clear bottom) with a bottle-valve solenoid-based dispenser (Aurora) to obtain 5,000 cells/well. Triacsin C (Sigma-Aldrich T-4540), an inhibitor of long-chain fatty acyl CoA synthetase that blocks synthesis of triglycerides, was used as a positive control for lipid under-storage. A total of 23 nL of compound solution of different concentrations were transferred to the assay plates using a Kalypsys pin tool equipped with a 1,536-pin array containing 10-nL slotted pins (FP1S10, 0.457-mm diameter, 50.8 mm long; V&P Scientific). One microliter of oleic acid (400 uM) was added, and the plate was lidded with stainless steel rubber gasket lined lids containing pinholes. […] Fluorescence was detected by excitation of the fluorophores with a 488-nm laser on an Acumen Explorer (TTP Lab Tech). The total intensity in channel 1 (500-530 nm) reflected lipid droplet accumulation. […] The ratio of the total intensity in PMT channel 1 over total intensity of channel 3 was also calculated. Percent activity was computed relative to an internal control (100% inhibited lipid droplet deposition due to the presence of 20 uM Triacsin C), which was added to 32 wells/plate.

[1] = measured here: cell count channel max response
[2] = measured here: lipid channel max response

SMILES | activity change, negative = inhibition | max response [1] [%] | max response [2] [%]
Cc1noc(C)c1C(=O)N1CCC[C@@]2(CCN(Cc3ccccc3)C2)C1 | 2.65% (inactive) | 16.8 | 22.2
Cc1noc(C)c1-c1cncnc1NCc1ccccc1 | 6.38% (inactive) | 0.495 | 15.9
COc1cccc(-c2cc(N(C)Cc3ccco3)ncn2)c1 | 8.28% (inactive) | 20.9 | 28.5
O=C(c1ccco1)N1CCC2(CC1)CN(c1ccc(-c3ccccc3)cc1)C2 | 2.85% (inactive) | -15.3 | -11.7
Cn1cc(-c2nc3cnc(Oc4ccccc4)nc3n(C)c2=O)c2ccccc21 | -0.452% (inactive) | 14.6 | 18.4
COc1ncc2nc(-c3cc(F)cc(F)c3)c(=O)n(C)c2n1 | 5.28% (inactive) | 24.3 | 28.7
CC(=O)N1CCC2(CCCN(c3ccccc3)C2)CC1 | 1.01% (inactive) | 9.92 | 12.8
COc1ccc(Oc2ncc3ncc(=O)n(C)c3n2)cc1 | 5.63% (inactive) | 9.26 | 14.1
Cc1cccc(CNc2ncnc3ccc(-c4cccnc4)cc23)c1 | 2.99% (inactive) | -7.82 | -4.88
CN(C)c1ncc2nc(-c3cc(F)cc(F)c3)c(=O)n(C3CC3)c2n1 | 6.95% (inactive) | 8.84 | 14.6
Cc1noc(C)c1C(=O)N1CCC2(CC1)CN(c1ccccc1)C2 | 4.6% (inactive) | -4.97 | 1.75
CC(=O)N1CCC2(CC1)CN(c1ccccn1)C2 | 7.33% (inactive) | 3.77 | 14.1
Cc1nc2cnc(Nc3ccccc3)nc2n(C)c1=O | -9.81% (inactive) | 9.14 | 2.52
COCC(=O)N1CCC2(CC1)CCN(c1ccccn1)CC2 | 2.07% (inactive) | 0.785 | 4.41
